Screens: PubChem, National Center for Advancing Translational Sciences (NCATS)
HttQ103 aggreg – reduces HttQ103-GFP aggregates in PC12 cells; PC12 HttQ103-GFP aggregates, Acumen cytometry, 40 h; Potency, µM (doses to about 46.1 µM), actives largely listed as inhibitors; 220,000 compounds, 1.1% hits; active means well fitted curve in the direction sought with a large enough effect; inconclusive means small, poorly fitted or top-dose-only effect, or another doubt; inactive means no such curve, though single readings can be large; an effect the other way counts as inactive or inconclusive; further: nearly all actives have a fitted effect of over 60% in size
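Read-out: GFP aggregate count by laser scanning cytometer (488 nm excitation, 500-530 nm emission, 1–25 µm objects >6 SD above background). Cells: PC12, inducible HTTex1-Q103-GFP, 100 nM tebufenozide; compounds titrated.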
ALDH1A1 block – blocks purified human ALDH1A1 activity; Purified ALDH1A1, NADH fluorescence, propionaldehyde substrate; AID 1030; 220,000 compounds, 7.3% hits; Potency, µM (highest dose often 75.3 µM), most hits filed as inhibitors
Target sequence (P00352 whole entry, looked up): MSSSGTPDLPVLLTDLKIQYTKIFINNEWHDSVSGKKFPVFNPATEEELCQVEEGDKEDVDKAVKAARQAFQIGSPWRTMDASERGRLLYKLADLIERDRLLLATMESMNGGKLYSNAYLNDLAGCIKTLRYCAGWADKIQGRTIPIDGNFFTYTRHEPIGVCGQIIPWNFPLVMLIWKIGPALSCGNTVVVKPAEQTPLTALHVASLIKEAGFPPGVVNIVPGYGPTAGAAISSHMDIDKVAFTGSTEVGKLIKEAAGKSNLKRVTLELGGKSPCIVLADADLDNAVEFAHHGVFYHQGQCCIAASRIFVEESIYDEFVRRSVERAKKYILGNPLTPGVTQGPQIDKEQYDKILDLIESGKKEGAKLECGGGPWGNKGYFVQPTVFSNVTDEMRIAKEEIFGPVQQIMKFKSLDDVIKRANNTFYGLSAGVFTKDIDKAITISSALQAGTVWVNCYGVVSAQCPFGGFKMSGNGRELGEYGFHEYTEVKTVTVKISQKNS
HTT ATP protect – cytoprotection in Huntington HTT-Q103 PC12 cell model; 230,000 compounds, 0.14% hits; PC12 HTT-Q103 induced, cytoprotection, ATP luminescence, 40 h; Potency, µM (doses to about 56.4 µM), actives largely listed as activators; active means well fitted curve in the direction sought with a large enough effect; inconclusive means small, poorly fitted or top-dose-only effect, or another doubt; inactive means no such curve, though single readings can be large; an effect the other way counts as inactive or inconclusive; further: nearly all actives have a fitted effect of over 45% in size
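Quantitative HTS on tebufenozide-induced (100 nM) PC12 cells expressing HTTQ103 exon 1–GFP; compounds tested as a concentration series; survival measured via cellular ATP.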
HPGD block – inhibitors of human 15-hydroxyprostaglandin dehydrogenase (HPGD); P15428; purified HPGD, NADH fluorescence kinetic, PGE2 substrate; Potency, µM, actives largely listed as inhibitors; 150,000 compounds, 4.3% hits
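20 nM HPGD preincubated 15 min at room temperature with compound in 50 mM Tris-HCl pH 8, 0.01% Tween 20. Started with 1 mM NAD+ and 30 uM prostaglandin E2; NADH fluorescence (360/450 nm) read 5 times over 30-s intervals, last minus first.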
LMNA splice mod – LMNA splicing modulation; HeLa LMNA splicing GFP/RFP minigene ratio, 48 h; Potency, µM (series often up to 46.1 µM), hits mostly inhibitors; 200,000 compounds, 0.01% hits; AID 1487; active means well fitted inhibition curve with a large enough effect in the signal ratio, with a control signal flat, not every such curve was filed as active; inconclusive means small, poorly fitted or top-dose-only effect, or effect the other way, or a change in a side signal; the % refers to the signal ratio
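S3 HeLa stable clones carrying a lamin A-EGFP splicing minigene plus DsRed2 were seeded at 600 cells/well in Opti-MEM with 2% FBS, pin-dosed and incubated 48 h at 37°C. Acumen cytometry (488 nm) gave the GFP/RFP total-intensity ratio.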
A number is an active result; [ ] = another dose, or the depositor's remark. Most compounds without a hit are left out; they make up all but 8.8% or so of the library. Unless noted, the call rests on the fitted dose curve; in most records, active means well fitted inhibition curve with a large enough effect (not every such curve was filed as active); inconclusive means small, poorly fitted or top-dose-only effect, or another doubt; inactive means no such curve, though single readings can be large or run the other way.

For Cc1ccc(Nc2nc(N)nc(CC#N)n2)cc1 the results were HttQ103 aggreg 6.3µM, ALDH1A1 block inactive, HTT ATP protect inactive, HPGD block inactive and LMNA splice mod inactive.
Screening CC(C)(C)c1ccc(NC(=S)NCc2cccs2)cc1 returned HttQ103 aggreg inconclusive, ALDH1A1 block inactive, HTT ATP protect inactive, HPGD block inactive and LMNA splice mod inconclusive.
For O=C(CSc1nnc(-c2ccccc2)n1Cc1ccccc1)NNC(=O)c1ccccc1O the results were HttQ103 aggreg inactive, ALDH1A1 block inactive, HTT ATP protect inactive[10 µM], HPGD block inactive and LMNA splice mod inconclusive.
Screening O=[N+]([O-])c1ccc(/C=C2\CCC(C3=CCCC3)=C2N2CCOCC2)cc1 returned HttQ103 aggreg inconclusive, ALDH1A1 block 14µM, HPGD block inactive and LMNA splice mod inconclusive.
Screening O=C(c1csc2ccccc12)n1cccn1 returned HttQ103 aggreg inactive, ALDH1A1 block 11µM, HTT ATP protect inactive[0.074 µM], HPGD block inactive and LMNA splice mod inactive.
For CC(=O)c1ccc(-n2c(-c3cc(-c4ccco4)[nH]n3)n[nH]c2=S)cc1 the results were HttQ103 aggreg inactive, ALDH1A1 block inactive, HTT ATP protect inactive, HPGD block 5.62µM and LMNA splice mod inactive.
For Cn1c(OCc2ccco2)nc2c1c(=O)n(Cc1ccc(Cl)c(Cl)c1)c(=O)n2C the results were HttQ103 aggreg inactive, ALDH1A1 block 25µM, HTT ATP protect inactive[10 µM], HPGD block inactive and LMNA splice mod inactive.
`COc1ccc(NC(=O)C(Cl)=C(Cl)Cl)cn1` gave HttQ103 aggreg inconclusive, ALDH1A1 block inconclusive, HTT ATP protect inactive[10 µM] and LMNA splice mod inconclusive.
`Cc1ccc(S(=O)(=O)CCN2CCN(c3ccccn3)CC2)cc1` gave HttQ103 aggreg inactive[9.22 µM], ALDH1A1 block 13µM and HTT ATP protect inactive[10 µM].
Screening Fc1ccc(CN(Cc2ccccc2)C(c2cccs2)c2nnnn2C2CCCCC2)cc1 (stereo not given) returned HttQ103 aggreg 25µM, ALDH1A1 block inactive, HTT ATP protect inactive, HPGD block inactive and LMNA splice mod inactive.
`O=C(OCc1nnc(-c2ccccc2)o1)c1ccc(CO)cc1` gave HttQ103 aggreg inactive, ALDH1A1 block inactive, HTT ATP protect inactive[10 µM] and LMNA splice mod inactive.
Screening COc1ccc(C2C(C#N)=C(N)Oc3cc(O)ccc32)cc1OC (stereo not given) returned HttQ103 aggreg inactive, ALDH1A1 block inactive, HTT ATP protect inactive, HPGD block inactive and LMNA splice mod inactive.
`CCOc1ccc(C(=O)Nc2cc(-c3nc4ccccc4[nH]3)ccc2Cl)cc1[N+](=O)[O-]` gave HttQ103 aggreg 12.6µM, ALDH1A1 block inactive, HTT ATP protect inactive[10 µM], HPGD block inconclusive and LMNA splice mod inactive.
O=C(CSc1nnnn1C1CCCCC1)Nc1ccccc1N1CCOCC1 was read as HttQ103 aggreg inactive[9.22 µM], ALDH1A1 block 28.2µM and HTT ATP protect inactive[10 µM].
Screening CN(Cc1ccco1)c1ncnc2ccc(-c3ccccc3C#N)cc12 returned ALDH1A1 block inconclusive, HTT ATP protect inactive and LMNA splice mod inconclusive.
Screening CN(C)c1ccc(NC2=C(Cl)C(=O)c3ccccc3C2=O)cc1 returned HttQ103 aggreg 14µM, ALDH1A1 block inconclusive, HTT ATP protect inactive[10 µM], HPGD block 14µM and LMNA splice mod inconclusive.
`COc1ccc(-c2cc(=O)oc3cc(OC(=O)C4CCCCC4)c(Cl)cc23)cc1` gave HttQ103 aggreg 0.282µM, ALDH1A1 block inconclusive, HTT ATP protect inactive[10 µM], HPGD block inconclusive and LMNA splice mod inconclusive.
Screening O=C(Cn1c(=O)c2cccn2c2ccc(F)cc21)N1CCN(c2ccccc2)CC1 returned LMNA splice mod inactive.
Cc1ccc(NC(=O)NC2=N/C(=C(/C#N)C(=O)N3CCCC3)c3ccccc32)cc1 was read as HttQ103 aggreg inactive, ALDH1A1 block 0.63µM, HTT ATP protect inactive[10 µM], HPGD block inactive and LMNA splice mod inactive.
Screening COc1cc(CCC(=O)Nc2ccc(S(=O)(=O)NC3=NCCCCC3)cc2)cc(OC)c1OC returned HttQ103 aggreg inactive and ALDH1A1 block inconclusive.
`O=C(Nc1nc(-c2ccccn2)cs1)c1ccco1` gave HttQ103 aggreg inconclusive, ALDH1A1 block 35µM, HTT ATP protect inactive and LMNA splice mod inconclusive.
For CCOC(=O)c1c(C)oc2c1c(C(c1ccccc1)N1CCOCC1)c(O)c1ccccc12 (stereo not given) the results were HttQ103 aggreg inactive, ALDH1A1 block 3.5µM, HTT ATP protect inactive, HPGD block inconclusive and LMNA splice mod inactive.
`Cc1ccc(-n2nnnc2SCC(=O)c2ccc3c(c2)NC(=O)CO3)c(C)c1` gave HttQ103 aggreg inactive, ALDH1A1 block inconclusive, HTT ATP protect inactive, HPGD block inactive and LMNA splice mod inactive.
Nc1ccc2ncccc2c1 was read as HttQ103 aggreg inconclusive, ALDH1A1 block inconclusive, HTT ATP protect inactive, HPGD block inactive and LMNA splice mod inactive.
Screening CCCCn1nnnc1SCC(=O)c1ccc(C)c(C)c1 returned HttQ103 aggreg inactive, ALDH1A1 block 7.9µM, HTT ATP protect inactive[10 µM] and LMNA splice mod inconclusive.
For CCOCCCNC(=O)/C(C#N)=C/c1ccc(C(=O)OC)cc1 the results were HttQ103 aggreg inactive, ALDH1A1 block inconclusive and HTT ATP protect inactive.
For CCOC(=O)c1c(C)oc2c1c(C(c1cccnc1)N1CCCCC1)c(O)c1ccccc12 (stereo not given) the results were HttQ103 aggreg inactive, ALDH1A1 block inconclusive, HTT ATP protect inactive, HPGD block inactive and LMNA splice mod inactive.
For O=C(O)c1cc(O)c2c(c1)C(=O)c1cccc(O)c1C2=O the results were HttQ103 aggreg inactive, ALDH1A1 block inconclusive, HTT ATP protect inactive[1.9 µM], HPGD block inconclusive and LMNA splice mod inconclusive.
C=CCN1C(=O)/C(=C\c2ccc(OC(=O)c3ccco3)c(OC)c2)SC1=S was read as HttQ103 aggreg inactive, ALDH1A1 block 0.22µM and HTT ATP protect inactive.
`C=CCOC(=O)C(C(C)=O)C(NC(=O)OC)c1ccc2ccccc2c1` (stereo not given) gave ALDH1A1 block inactive[13.5 µM] and HTT ATP protect inactive[10 µM].
Cc1ccc(C(=O)OCc2nnc(-c3ccccc3)o2)o1 was read as HttQ103 aggreg inactive, ALDH1A1 block inactive, HTT ATP protect inactive, HPGD block 7.1µM and LMNA splice mod inactive.
Screening CCOc1ccc(Br)cc1/C=N/O returned HttQ103 aggreg inactive, ALDH1A1 block inactive, HTT ATP protect inactive, HPGD block 11µM and LMNA splice mod inactive.
For c1ccc2c(c1)C(=Nn1cnnc1)c1ccccc1-2 the results were HttQ103 aggreg inactive, ALDH1A1 block inconclusive, HTT ATP protect inactive, HPGD block inactive and LMNA splice mod inactive.
For CCOC(=O)C1(CC2CC2)CCN(C(=O)c2cccnc2C)CC1 the results were HttQ103 aggreg inactive[9.22 µM], ALDH1A1 block inactive and HTT ATP protect inactive[10 µM].
NCc1ccccc1Sc1ccccc1CO was read as HttQ103 aggreg inactive and HTT ATP protect inconclusive.
`CCOC(=O)c1oc2ccc(Br)cc2c1NC(=O)CN1CCN(C)CC1` gave HttQ103 aggreg inactive, ALDH1A1 block inconclusive, HTT ATP protect inactive, HPGD block inactive and LMNA splice mod inactive.
